Reference: ChEMBL document CHEMBL1961873, “Compounds: GSK PKIS; Assays: Nanosyn kinase panel” (2012)

How the values were obtained:
[1] = molecular target: Leukocyte tyrosine kinase receptor (Homo sapiens) (UniProt P29376); conditions: at 1 µM;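 also: each value is the mean inhibition of LTK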
[2] = molecular target: Tyrosine-protein kinase Lyn (Homo sapiens) (UniProt P07948); conditions: at 0.1 µM
[3] = molecular target: Tyrosine-protein kinase Lyn (Homo sapiens) (UniProt P07948); conditions: at 1 µM
[4] = molecular target: Tyrosine-protein kinase Lyn (Homo sapiens) (UniProt P07948); conditions: at 0.1 µM; remark: listed apart in the source
[5] = molecular target: Tyrosine-protein kinase Lyn (Homo sapiens) (UniProt P07948); conditions: at 1 µM; remark: listed apart in the source
[6] = molecular target: T1, Tyrosine-protein kinase Mer (Homo sapiens) (UniProt Q12866); conditions: at 0.1 µM
T1 sequence (whole entry): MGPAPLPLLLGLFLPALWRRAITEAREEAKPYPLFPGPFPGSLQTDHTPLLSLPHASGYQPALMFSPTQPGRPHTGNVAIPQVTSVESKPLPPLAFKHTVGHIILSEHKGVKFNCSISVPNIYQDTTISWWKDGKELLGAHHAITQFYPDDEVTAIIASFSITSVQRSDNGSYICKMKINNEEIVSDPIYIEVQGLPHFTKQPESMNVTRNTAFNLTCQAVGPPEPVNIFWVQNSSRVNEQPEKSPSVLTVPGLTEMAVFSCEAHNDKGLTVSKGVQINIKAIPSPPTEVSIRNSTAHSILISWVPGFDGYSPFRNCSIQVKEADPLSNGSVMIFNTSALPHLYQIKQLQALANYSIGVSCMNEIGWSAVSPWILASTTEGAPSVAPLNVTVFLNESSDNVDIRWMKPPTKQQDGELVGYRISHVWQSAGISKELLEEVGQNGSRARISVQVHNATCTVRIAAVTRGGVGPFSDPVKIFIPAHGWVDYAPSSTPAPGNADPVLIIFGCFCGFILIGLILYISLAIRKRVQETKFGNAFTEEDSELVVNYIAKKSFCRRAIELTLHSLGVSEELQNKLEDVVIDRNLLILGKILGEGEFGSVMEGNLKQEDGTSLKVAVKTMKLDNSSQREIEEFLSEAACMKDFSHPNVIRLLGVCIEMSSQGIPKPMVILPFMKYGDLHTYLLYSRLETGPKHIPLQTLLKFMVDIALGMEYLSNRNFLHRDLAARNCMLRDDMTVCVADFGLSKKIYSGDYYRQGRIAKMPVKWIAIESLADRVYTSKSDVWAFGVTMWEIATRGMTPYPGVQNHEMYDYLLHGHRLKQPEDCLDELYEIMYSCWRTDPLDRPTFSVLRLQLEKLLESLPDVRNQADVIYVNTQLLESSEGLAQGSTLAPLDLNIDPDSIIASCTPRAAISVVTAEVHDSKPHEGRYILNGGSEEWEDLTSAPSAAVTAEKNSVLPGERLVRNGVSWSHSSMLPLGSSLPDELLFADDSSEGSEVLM

[7] = molecular target: T1, Tyrosine-protein kinase Mer (Homo sapiens); conditions: at 1 µM
[8] = molecular target: Hepatocyte growth factor receptor (Homo sapiens) (UniProt P08581); conditions: at 0.1 µM
Chain of Hepatocyte growth factor receptor (Homo sapiens) (P08581 whole entry): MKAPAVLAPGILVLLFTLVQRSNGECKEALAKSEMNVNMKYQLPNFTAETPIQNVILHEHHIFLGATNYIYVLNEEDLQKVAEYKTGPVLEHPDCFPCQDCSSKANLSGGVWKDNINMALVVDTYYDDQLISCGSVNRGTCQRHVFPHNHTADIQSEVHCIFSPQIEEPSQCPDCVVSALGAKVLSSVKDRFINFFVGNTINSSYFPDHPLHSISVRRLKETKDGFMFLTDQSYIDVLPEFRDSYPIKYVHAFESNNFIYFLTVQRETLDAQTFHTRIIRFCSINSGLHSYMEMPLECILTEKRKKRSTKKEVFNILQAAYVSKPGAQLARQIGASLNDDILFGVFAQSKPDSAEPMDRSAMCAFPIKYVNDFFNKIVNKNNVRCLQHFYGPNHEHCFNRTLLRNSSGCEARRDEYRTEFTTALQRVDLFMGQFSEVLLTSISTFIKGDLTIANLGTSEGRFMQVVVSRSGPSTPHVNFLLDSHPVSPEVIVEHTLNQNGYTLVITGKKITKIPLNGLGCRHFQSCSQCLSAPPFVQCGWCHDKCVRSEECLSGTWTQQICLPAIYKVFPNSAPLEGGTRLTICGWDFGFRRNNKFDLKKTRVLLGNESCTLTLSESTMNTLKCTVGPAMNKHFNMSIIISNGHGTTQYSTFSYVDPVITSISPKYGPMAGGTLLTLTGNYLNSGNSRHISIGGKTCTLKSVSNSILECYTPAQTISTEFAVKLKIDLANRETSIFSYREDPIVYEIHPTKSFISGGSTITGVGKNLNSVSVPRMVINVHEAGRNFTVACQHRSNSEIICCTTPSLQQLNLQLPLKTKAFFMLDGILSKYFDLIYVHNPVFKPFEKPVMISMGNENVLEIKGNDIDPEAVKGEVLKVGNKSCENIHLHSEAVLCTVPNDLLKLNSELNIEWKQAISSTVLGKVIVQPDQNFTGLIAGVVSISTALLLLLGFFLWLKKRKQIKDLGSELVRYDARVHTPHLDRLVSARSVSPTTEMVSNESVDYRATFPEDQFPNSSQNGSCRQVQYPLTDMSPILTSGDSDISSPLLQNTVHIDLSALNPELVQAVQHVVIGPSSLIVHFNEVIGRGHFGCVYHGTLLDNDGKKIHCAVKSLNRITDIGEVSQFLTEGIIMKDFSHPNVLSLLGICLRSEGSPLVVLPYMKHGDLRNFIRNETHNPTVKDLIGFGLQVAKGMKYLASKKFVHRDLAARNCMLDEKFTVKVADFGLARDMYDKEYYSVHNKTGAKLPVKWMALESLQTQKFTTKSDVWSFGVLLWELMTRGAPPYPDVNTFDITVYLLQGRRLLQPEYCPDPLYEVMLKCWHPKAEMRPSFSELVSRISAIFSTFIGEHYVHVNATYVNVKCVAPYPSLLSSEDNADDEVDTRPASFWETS

[9] = molecular target: Hepatocyte growth factor receptor (Homo sapiens) (UniProt P08581); conditions: at 1 µM
[10] = molecular target: T2, Muscle, skeletal receptor tyrosine-protein kinase (Homo sapiens) (UniProt O15146); conditions: at 0.1 µM;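 also: values are mean inhibition of MuSK from the GSK PKIS kinase screening panel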
T2 sequence (whole entry): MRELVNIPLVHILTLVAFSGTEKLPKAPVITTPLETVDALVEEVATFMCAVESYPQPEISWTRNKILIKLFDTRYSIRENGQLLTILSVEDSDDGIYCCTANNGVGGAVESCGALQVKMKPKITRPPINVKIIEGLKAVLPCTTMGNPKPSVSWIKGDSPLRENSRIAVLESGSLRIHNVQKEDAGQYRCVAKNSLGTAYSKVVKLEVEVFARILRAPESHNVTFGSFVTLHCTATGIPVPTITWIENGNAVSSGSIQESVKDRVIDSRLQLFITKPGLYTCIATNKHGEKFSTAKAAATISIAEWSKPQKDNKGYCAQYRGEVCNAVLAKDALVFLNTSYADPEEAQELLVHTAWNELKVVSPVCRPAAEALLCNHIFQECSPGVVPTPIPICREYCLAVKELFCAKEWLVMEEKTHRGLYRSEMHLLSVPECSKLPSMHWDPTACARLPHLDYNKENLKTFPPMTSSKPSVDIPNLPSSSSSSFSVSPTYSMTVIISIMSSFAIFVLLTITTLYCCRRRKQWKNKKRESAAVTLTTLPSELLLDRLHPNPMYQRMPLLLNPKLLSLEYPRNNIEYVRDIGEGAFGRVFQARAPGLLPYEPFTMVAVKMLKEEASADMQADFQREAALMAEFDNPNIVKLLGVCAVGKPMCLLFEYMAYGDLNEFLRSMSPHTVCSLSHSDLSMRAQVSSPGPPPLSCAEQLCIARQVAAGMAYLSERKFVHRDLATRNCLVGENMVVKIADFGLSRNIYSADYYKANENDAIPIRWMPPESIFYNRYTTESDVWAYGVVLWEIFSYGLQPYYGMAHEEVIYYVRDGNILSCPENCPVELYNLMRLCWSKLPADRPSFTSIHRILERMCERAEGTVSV

Chain of Tyrosine-protein kinase Lyn (Homo sapiens) (P07948 2-512 limits assumed): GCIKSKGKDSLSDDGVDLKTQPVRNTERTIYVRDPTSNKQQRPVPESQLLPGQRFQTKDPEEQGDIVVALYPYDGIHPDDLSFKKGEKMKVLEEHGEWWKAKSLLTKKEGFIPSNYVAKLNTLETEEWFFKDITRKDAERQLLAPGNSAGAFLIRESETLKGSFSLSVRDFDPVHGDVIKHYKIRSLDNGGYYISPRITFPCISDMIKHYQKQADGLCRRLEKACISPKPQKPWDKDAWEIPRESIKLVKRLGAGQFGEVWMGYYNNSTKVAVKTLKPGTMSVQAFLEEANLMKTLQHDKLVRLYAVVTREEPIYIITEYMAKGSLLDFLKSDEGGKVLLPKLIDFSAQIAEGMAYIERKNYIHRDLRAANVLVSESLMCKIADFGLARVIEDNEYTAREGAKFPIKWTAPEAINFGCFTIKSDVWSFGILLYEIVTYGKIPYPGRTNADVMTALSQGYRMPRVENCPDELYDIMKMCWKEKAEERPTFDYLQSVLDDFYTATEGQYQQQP
Chain of Leukocyte tyrosine kinase receptor (Homo sapiens) (P29376 whole entry): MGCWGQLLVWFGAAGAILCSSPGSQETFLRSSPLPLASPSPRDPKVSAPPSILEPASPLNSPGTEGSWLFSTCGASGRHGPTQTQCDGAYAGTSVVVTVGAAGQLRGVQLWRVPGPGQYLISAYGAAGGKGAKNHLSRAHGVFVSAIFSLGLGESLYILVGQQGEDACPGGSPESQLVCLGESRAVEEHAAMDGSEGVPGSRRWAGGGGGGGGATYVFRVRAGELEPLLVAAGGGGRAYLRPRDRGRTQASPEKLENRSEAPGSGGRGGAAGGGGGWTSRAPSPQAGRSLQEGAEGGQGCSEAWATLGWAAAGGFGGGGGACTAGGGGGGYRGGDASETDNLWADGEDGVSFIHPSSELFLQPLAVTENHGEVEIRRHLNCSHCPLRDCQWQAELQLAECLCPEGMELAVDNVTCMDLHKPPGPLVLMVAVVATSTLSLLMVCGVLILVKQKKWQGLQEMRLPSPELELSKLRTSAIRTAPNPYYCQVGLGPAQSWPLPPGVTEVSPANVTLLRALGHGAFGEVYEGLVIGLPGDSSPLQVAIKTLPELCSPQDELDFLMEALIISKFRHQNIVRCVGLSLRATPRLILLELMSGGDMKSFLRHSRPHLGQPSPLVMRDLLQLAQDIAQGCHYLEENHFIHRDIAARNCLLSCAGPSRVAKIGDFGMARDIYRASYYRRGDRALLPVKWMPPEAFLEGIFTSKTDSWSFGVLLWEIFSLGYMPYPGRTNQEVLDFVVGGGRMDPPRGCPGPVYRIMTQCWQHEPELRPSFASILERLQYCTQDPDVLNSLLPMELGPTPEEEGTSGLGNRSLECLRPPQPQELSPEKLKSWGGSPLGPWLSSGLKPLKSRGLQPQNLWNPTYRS

Row | SMILES | inhibition [1] [%] | inhibition [2] [%] | inhibition [3] [%] | inhibition [4] [%] | inhibition [5] [%] | inhibition [6] [%] | inhibition [7] [%] | inhibition [8] [%] | inhibition [9] [%] | inhibition [10] [%]
1 | Nc1nc(-c2ccccn2)c(-c2ccc3ncccc3n2)s1 | 2.34 | 4.59 | 4.44 | 2.14 | 3.06 | 0.73 | 4.5 | 2.46 | 9.52 | 3.99
2 | CCn1c(-c2nonc2N)nc2cncc(C(=O)N3CC[C@H](N)C3)c21 | 4.61 | 8.57 | 7.74 | 6.42 | 5.67 | 0.47 | 3.48 | 5.74 | 5.85 | 4.23
3 | COc1ccc(COc2ccc(Cc3cnc(N)nc3N)cc2OC)cc1 | -0.41 | 0.58 | 0.33 | 0.18 | 2.08 | 2.31 | 3.48 | 2.14 | 5.98 | 4.72
4 | Cc1cc(O)cc(C)c1/C=C/c1cncc(-c2nn[nH]n2)c1 | 27.8 | 21.9 | 78.4 | 17 | 73.9 | 2.28 | 5.61 | 3.29 | 8.95 | 2.58
5 | COc1cccc(-n2ncc3c(N/N=C/c4cccc(F)c4)ncnc32)c1 | 1.7 | 13.9 | 55.9 | 10.2 | 50.7 | 0.34 | 7.16 | 7.49 | 17.2 | 3.52
6 | NS(=O)(=O)c1ccc(N/N=C2\C(=O)Nc3ccc(C(=O)NCCc4c[nH]cn4)cc32)cc1 | 7.32 | 8.15 | 15.6 | 5.07 | 12.6 | 0.87 | 4.99 | 8.81 | 12.3 | 10.8
7 | CCCN1CCC=C(c2ccc(Nc3nc(Nc4ccccc4C(N)=O)c4cc[nH]c4n3)c(C)c2)C1 | 93.9 | 2.75 | 6.69 | -0.18 | 2.97 | 1.4 | 10.5 | 6.76 | 13.1 | 4.95
8 | NC(=O)c1ccc(-c2nc(-c3ccccn3)c(-c3ccc4c(c3)OCO4)[nH]2)cc1 | 3.18 | 2.23 | 2.11 | 1.62 | 3.18 | 1.67 | 3.36 | -4.12 | 9.28 | 2.51
9 | CCn1c(-c2nonc2N)nc2cncc(C(=O)N3CCNCC3)c21 | 5.18 | 5.29 | 5.94 | 1.79 | 4.29 | 1.99 | 2.33 | 2.94 | 2.13 | 3.39
10 | Cc1ccc(NC(=O)c2ccnc(N3CCCC3)c2)cc1-c1ccc(C(=O)NCC2CC2)cc1 | 2.5 | 3.64 | 8.64 | 1.83 | 5.14 | 1.62 | 3.81 | 9.41 | 7.36 | 4.38
11 | Cn1cc(C=C2C(=O)Nc3cccnc32)c2ccccc21 | 5.51 | 6.97 | 41.8 | 5.53 | 36 | 2.2 | 16.9 | 0.96 | 5.5 | 3.74
12 | NS(=O)(=O)c1cccc(-c2ccc3c(NC(=O)C4CC4)n[nH]c3c2)c1 | -0.78 | 1.09 | 1.65 | 1.19 | 1.05 | 0.89 | 1.03 | -4.06 | 3.16 | 0.75
13 | O=C1NC(=O)C(c2ccccc2Cl)=C1Nc1cccc(O)c1 | 1.2 | 5.68 | 3.94 | 1.34 | 2.65 | 1.63 | 4.66 | 1.79 | -0.4 | 3.23
14 | COc1cc2ncn(-c3cc(O[C@H](C)c4ccccc4Cl)c(C(N)=O)s3)c2cc1OC | 11.3 | 6.61 | 27.9 | 5.21 | 23.9 | 5.63 | 22.6 | 4.85 | 17 | 29.3
15 | COC(=O)Nc1nc2cc(Oc3cccc(NC(=O)Nc4cc(C(F)(F)F)ccc4F)c3)ccc2[nH]1 | 24.9 | 7.9 | 45.9 | 5.64 | 41.6 | -1.21 | -0.14 | 1 | 0.32 | 4.58
16 | O=C(Nc1n[nH]c2nc(-c3ccco3)c(Br)cc12)C1CC1 | 0.72 | 4.37 | 4.24 | 2.54 | 3.6 | 1.42 | 4.5 | 1.38 | 6.65 | 2.24
17 | O=C1NC(=O)C(c2cccc(Cl)c2)=C1Nc1ccc(O)c(Cl)c1 | 0.35 | 1.27 | 3.18 | 0.38 | 3.63 | -0.5 | 3.08 | 0.77 | 3.7 | 0.25

Row | SMILES | inhibition [1] [%] | inhibition [2] [%] | inhibition [3] [%] | inhibition [4] [%] | inhibition [5] [%] | inhibition [6] [%] | inhibition [7] [%] | inhibition [8] [%] | inhibition [9] [%] | inhibition [10] [%]
18 | N#Cc1c(NC(=O)c2cccc3ccccc23)sc2c1CCCC2 | 2.53 | 4.91 | 5.68 | 2.96 | 3.7 | 0.86 | 1.53 | 3.61 | 7.33 | 3.62
19 | CS(=O)(=O)CCN(CC#N)Cc1ccc(-c2ccc3ncnc(Nc4ccc(OCc5cccc(F)c5)c(Cl)c4)c3c2)o1 | 1.95 | 2.44 | 3.17 | 1.32 | 1.72 | 2.77 | 2.05 | 7.6 | 2.64 | 1.44
20 | COc1cc2ncn(-c3cc(OCc4ccccc4C(F)(F)F)c(C(N)=O)s3)c2cc1OC | 4.35 | 6.12 | 21.5 | 3.89 | 17.4 | 2.08 | 9.28 | 4.37 | 19.5 | 11
21 | Fc1cccc(COc2ccc(Nc3ncnc4cc(-c5ccc[nH]5)sc34)cc2Cl)c1 | 9.35 | 2.95 | 7.02 | 1.43 | 4.65 | 1.29 | 5.95 | -0.09 | 4.48 | 1.3
22 | COc1ccc(-c2coc3ncnc(N)c23)cc1 | 2.3 | 5.38 | 5.54 | 3.09 | 7.61 | 2.63 | 2.9 | 10 | 6.47 | 4.06
23 | COc1ccc2cc(-c3c(-c4ccncc4)nc(-c4ccc([S+](C)[O-])cc4)n3C)ccc2c1 (stereo not given) | 2.37 | 2.95 | 9.35 | 1.98 | 6.67 | 0.48 | 6.32 | 4.07 | -0.71 | 1.76
24 | Nc1ncnc2occ(-c3ccc(NC(=O)Nc4cc(C(F)(F)F)cc(C(F)(F)F)c4)cc3)c12 | 23.7 | 4.96 | 37 | 3.86 | 34 | 0.69 | 14.4 | -0.72 | 10.3 | 77.6
25 | CCN1CCC(CC(=O)Nc2n[nH]c3nc(-c4cccs4)c(Br)cc23)CC1 | 0.89 | 0.07 | 1.67 | -0.46 | 1.82 | -0.67 | 3.05 | -0.73 | -0.38 | 0.33
26 | COc1cc(C=NNc2ncnc3c2cnn3-c2ccccc2)ccc1O | 6.55 | 17.1 | 65.9 | 13.3 | 62.8 | 6.78 | 34.5 | 21.5 | 88.6 | 7.87
27 | [O-][S+]1CCN(Cc2ccc(-c3ccc4ncnc(Nc5ccc(OCc6ccccc6)c(F)c5)c4c3)o2)CC1 | 3.33 | 2.19 | 5.34 | 1.2 | 1.42 | 42.1 | 81.8 | 6.51 | 0.93 | 1.44
28 | Cc1nn(C)c2cc(N(C)c3ccnc(Nc4cccc(S(N)(=O)=O)c4)n3)ccc12 | 29 | 13.6 | 51.3 | 9.71 | 46.8 | 2.42 | 18.8 | 7.18 | 37.1 | 2.31
29 | CCc1cccc(NC(=O)Nc2ccc(Oc3ccc4nc(NC(=O)OC)[nH]c4c3)cc2)c1 | 0.04 | 10 | 20.8 | 7.66 | 15.2 | 2.96 | 3.11 | 15.7 | 27.4 | 16.2
30 | Nc1ncnc2occ(-c3ccc(NC(=O)Nc4cccc(C(F)(F)F)c4)cc3)c12 | 47.1 | 19.4 | 72.2 | 13.3 | 67.8 | 3.32 | 31.6 | 3.03 | 29 | 72.9
31 | CCn1c(-c2nonc2N)nc2ccncc21 | 0.42 | 2.64 | -1.88 | 1.5 | -0.9 | 0.16 | -0.52 | 8.81 | 2.41 | -0.65
32 | COC(=O)Nc1nc2cc(Oc3ccc(NC(=O)Nc4cccc(C(=O)O)c4)cc3)ccc2[nH]1 | -0.52 | 0.39 | 5.81 | 0.48 | 2.9 | 0.61 | 2.01 | -0.09 | 11.4 | -0.16
33 | COc1cc2ncn(-c3cc(OCc4ccccc4Cl)c(C(N)=O)s3)c2cc1OC | 4.03 | 3.15 | 25.6 | 2.45 | 21.1 | 1.26 | 8.5 | -0.6 | 19.7 | 4.75
34 | CS(=O)(=O)CCNCc1ccc(-c2ccc3ncnc(Nc4ccc(OCc5ccccc5)c(Cl)c4)c3c2)o1 | 4.23 | 1.21 | 6.25 | 1.19 | 5.08 | 4.37 | 30.6 | 5.04 | 7.4 | 3.89
